A selection: hits, their analogues and other compounds. The true share with any hit is near 4.7%.
TIM10 inh – growth inhibitors of TIM10 yeast strain; S. cerevisiae TIM10 strain growth, BacTiter-Glo luminescence, 24 h; inhibition, % at 10 µM; 330,000 tested, 1.4% active; AID 463195;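 active means inhibition of 40% or more at the single tested concentration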;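 further: wild-type TIM10 isogenic control strain grown at permissive 25 °C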
tim10-1 inh – growth inhibitors of tim10-1 mutant yeast | S. cerevisiae tim10-1 ts strain growth, BacTiter-Glo, 24 h | inhibition, % at 20 µM | 330,000 tested, 2.2% active;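 active means inhibition of at least 40%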;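 further: mutant grown at 25 °C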
Calb FLC – affects C. albicans growth with fluconazole | C. albicans CaCi-2 (fluconazole-resistant clinical isolate) + fluconazole, Alamar Blue growth, 48 h | growth inhibition, % (test concentration not listed) | 300,000 tested, 0.57% active;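 active means growth inhibition above about 58% in most replicates, limit read from the data, passing the limit was not always enough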;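 further: all wells also contain fluconazole at 8 µg/ml as a sub-toxic cotreatment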
tim23-1 inh – tim23-1 yeast growth inhibition. inhibition, % at 20 µM. S. cerevisiae tim23-1 growth, BacTiter-Glo luminescence, 24 h. AID 463212. 330,000 tested, 1.3% active;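 active means growth inhibition of the mutant yeast at or above 50%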;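 further: temperature-sensitive mutant grown at 25 °C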
PfHsp90 set2 – reduces growth (ATP signal) of yeast expressing P. falciparum Hsp90 | S. cerevisiae expressing PfHsp90, BacTiter-Glo ATP, 48 h; yeast lacking PDR1 and PDR3 efflux regulators | inhibition, % at 9.4 µM | 310,000 tested, 0.32% active;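 active means every replicate shows inhibition above about 80%, whatever the replicate mean, limit read from the data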
SKKanGAS inh – blocks kanamycin growth of S. pyogenes SKKanGAS strain. BacTiter-Glo, 6 h. AID 1662. inhibition, % at 7.5 µM. 300,000 tested, 1.3% active;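 active means mean replicate score, as percent of positive control median, at least 50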;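 further: strain carries kanamycin resistance gene driven by streptokinase promoter and grows in 40 µg/ml kanamycin; loss of luminescence reflects streptokinase promoter inhibition or plain growth inhibition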
tim10-1 confirm – confirmation of tim10-1 mutant yeast growth inhibitors; 7,400 tested, 56% active; S. cerevisiae tim10-1 ts strain growth, BacTiter-Glo, 24 h; AID 463213; shares compounds with tim10-1 inh; inhibition, % at 20 µM;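 active means inhibition of yeast growth at or above a set limit in either of two repeat tests at 20 µM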;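 further: tim10-1 mutant grown at permissive 25 °C to find synthetic lethal compounds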
Large screens that a line does not name were inactive (follow-up assays come after a bar, where shown).

Cc1cc(C(=O)CSc2nncn2C)c(C)n1-c1ccccc1	none
COc1cc(/C=N/n2c(C3CCCCC3)n[nH]c2=S)cc(OC)c1O	none
O=C(Nc1ccc2snnc2c1)N1CCSCC1	none (no result: PfHsp90 set2)
Cc1ccc(OCC(=O)O/N=C(\N)Cc2ccc([N+](=O)[O-])cc2)cc1C	tim10-1 inh 52.4 | tim10-1 confirm 53.3
COc1ccccc1N/C(=N/S(=O)(=O)c1ccc(Cl)cc1)c1ccccc1	tim10-1 inh 40.6 | tim10-1 confirm inactive
CCC(CCNC(=O)c1ccccc1)(CCNC(=O)c1ccccc1)[N+](=O)[O-]	none (no result: TIM10 inh, tim10-1 inh, Calb FLC, tim23-1 inh, SKKanGAS inh)
O=C(CNC(=O)c1cccc(Br)c1)N/N=C/c1cc(Br)cc(Br)c1O	SKKanGAS inh inconclusive
Cc1ccc(S(=O)(=O)N(C)CC(=O)O/N=C(\N)c2cccc(Br)c2)cc1	tim10-1 inh 50 | tim10-1 confirm 52
CCOc1ccc(N(CC(=O)Nc2cc(Cl)ccc2C)S(C)(=O)=O)cc1	none
C[C@@H]1CN([C@@H](C)CO)C(=O)c2cccc(NS(C)(=O)=O)c2O[C@H]1CN(C)CC1CCCCC1	none (no result: Calb FLC, SKKanGAS inh)
CC(NC(=O)CCn1ccc2cc(S(=O)(=O)N3CCCC3)ccc21)c1ccccc1 (stereo not given)	none
Cc1nn(C)cc1S(=O)(=O)N1CCCCC1C (stereo not given)	none
CCC1CCCCN1C(=O)c1ccc([N+](=O)[O-])o1 (stereo not given)	tim10-1 inh 53.7 | tim10-1 confirm 35.2
O=C(Nc1cccc(NC(=O)c2ccc(Br)o2)c1)c1ccccc1	none
COc1ccc(N2CCN(Cc3nc(N)nc(N4CCCc5ccccc54)n3)CC2)cc1	tim10-1 inh 40.4 | tim10-1 confirm inactive
N#C/C(=C\c1ccc[nH]1)C(=O)Nc1ccccc1[N+](=O)[O-]	none
C/C(=N\NC(=S)NCc1ccccc1)c1ccc(Cl)s1	tim10-1 inh 41 | tim10-1 confirm 33
CCOc1ccccc1Nc1nc(-c2sc(C)nc2C)cs1	tim10-1 inh 47 | tim10-1 confirm inactive
OCCCNc1nc(-c2ccccc2)c2cc(Br)ccc2n1	tim10-1 inh 48.0 | tim10-1 confirm 36.4
CC(C)(C)NC(=O)Nc1ccc(F)c(Cl)c1	tim10-1 inh 46 | tim10-1 confirm 44
CCn1cc(C(=O)O)c(=O)c2cc(F)c(N3CCNCC3)nc21	none (no result: TIM10 inh, tim10-1 inh, Calb FLC, tim23-1 inh, SKKanGAS inh)
O=C(CSc1nnc(C2CC2)n1Cc1ccccc1)N1CCNC1=O	none (no result: Calb FLC, SKKanGAS inh)
O=C(Nc1sc2c(c1C(=O)c1ccc(Cl)cc1)CCCC2)c1cccnc1	tim10-1 inh 40.8, Calb FLC 83.6 (no result: PfHsp90 set2) | tim10-1 confirm inactive
O=C(Nc1ccc(CN2CCOCC2)cc1)c1ccc(-c2cc(Cl)ccc2Cl)o1	tim10-1 inh 44 | tim10-1 confirm inactive
COc1ccc(-c2nnc(SCc3cc(C)ccc3C)n2N)cc1	tim10-1 inh 42 | tim10-1 confirm 39
CC(=O)c1cccc(NC(=S)NC(=O)c2cccc(Cl)c2)c1	tim10-1 inh 45 | tim10-1 confirm inactive
CN(CC(=O)NC(=O)NC1CCCCC1)CC(=O)Nc1ccc(OC(F)(F)F)cc1	none (no result: Calb FLC, SKKanGAS inh)
C/C(=N\NC(=O)c1ccccc1O)c1ccc(NC(=O)c2ccccc2)cc1	none (no result: SKKanGAS inh)
CCOc1ccccc1CNC(=O)c1ccc(NC(=O)C2=CSCCO2)cc1	tim10-1 inh 44.9 | tim10-1 confirm inactive
O=C(Nc1ncccn1)c1ccc([N+](=O)[O-])o1	none
CCS(=O)(=O)N1Cc2ccccc2CC1C(=O)NCC12CC3CC(CC(C3)C1)C2 (stereo not given)	tim10-1 inh 40 | tim10-1 confirm inactive
COc1ccc(OCCCC(=O)ON=C(N)c2ccccc2C)cc1	tim10-1 inh 44 (no result: Calb FLC, SKKanGAS inh) | tim10-1 confirm 56
CC(=O)NC(C)c1cc(Cl)c2ccccc2c1O (stereo not given)	none (no result: Calb FLC, SKKanGAS inh)
CCOc1ccccc1Nc1nc(-c2sc(NC(=O)c3ccco3)nc2C)cs1	none
CCCCc1cc(=O)oc2cc(OC(C)C(=O)NCCN3CCOCC3)c(Cl)cc12 (stereo not given)	none
Cc1c(NC(=O)c2ccc(CC(C)C)o2)c(=O)n(-c2ccccc2)n1C	none
C[C@H](CO)N1C[C@H](C)[C@@H](CN(C)S(=O)(=O)c2cn(C)cn2)Oc2c(NC(=O)Nc3ccc4c(c3)OCO4)cccc2C1=O	none (no result: Calb FLC, SKKanGAS inh)
c1ccc(Cn2nnc3c(N4CCC5(CC4)OCCO5)ncnc32)cc1	tim10-1 inh 42.1 | tim10-1 confirm inactive
COc1ccccc1N1CCN(C(=O)c2oc3cc(C)cc(C)c3c2C)CC1	tim10-1 inh 45 | tim10-1 confirm inactive
Cc1cc(C)cc(C(=O)OCC(=O)NC2CCCC2)c1	none
Cc1ccc2occ(/C=C/C(=O)c3ccccc3O)c(=O)c2c1	tim10-1 inh 47.7 | tim10-1 confirm 33.4
COc1ccc(OCC(=O)NC(=S)N2CCCc3ccccc32)cc1	none
O=C(Nc1nc(-c2cc(Cl)sc2Cl)cs1)c1ccccc1	tim10-1 inh 44.1 (no result: PfHsp90 set2) | tim10-1 confirm inactive
COc1ccc2nc3cc(Cl)ccc3c(Nc3cc(C(C)C)c(O)cc3C)c2c1	tim10-1 inh 47 | tim10-1 confirm 37
Cc1nc(Nc2cc(F)ccc2C)c2nnn(Cc3ccccc3)c2n1	none
COc1ccc(C2C3=C(Nc4ncnn42)c2ccccc2CCC3)cc1 (stereo not given)	none
Cc1c(C(=O)NCCSc2ccc(Cl)cc2)cccc1[N+](=O)[O-]	tim10-1 inh 41 | tim10-1 confirm 37
O=C(NC(=S)Nc1ccccc1Cl)c1csnn1	none
COc1ccc(CC(=O)N/N=C/c2ccc(Cl)s2)cc1OC	tim10-1 inh 49.5 | tim10-1 confirm inactive
CCCN1C(=O)c2ccc(C(=O)Nc3cc(C)ccc3O)cc2C1=O	tim10-1 inh 43.9 | tim10-1 confirm inactive
CCc1[nH]nc(C(=O)N2CCCC(N3CCN(c4ccccc4C)CC3)C2)c1C (stereo not given)	none
Cc1cc(C)cc(NC(=O)c2cc(S(=O)(=O)NCc3ccco3)ccc2F)c1	tim10-1 inh 46 | tim10-1 confirm 40
CCCCN1C(C)=CC(=C2C(=O)c3ccccc3C2=O)C=C1C	none
CCC(C)(C)c1ccc(Oc2cccc(C(=O)O)c2)cc1	tim10-1 inh 96.9 | tim10-1 confirm inactive
Cc1noc(C)c1C(=O)NCCc1c(C)[nH]c2ccccc12	none
S=c1nc(Cc2ccccc2)[nH]c2ccccc12	tim10-1 inh 43 | tim10-1 confirm inactive

Source: PubChem
